Among all 320,000 compounds or so, about 2,100 (0.66%) were called active. Not shown: some 53% with an inconclusive outcome. Calls come from the whole dose curve; as a rule, active = well fitted inhibition curve with a large enough effect in the signal ratio, with a control signal flat (not every such curve was filed as active); inconclusive = small, poorly fitted or top-dose-only effect, or effect the other way, or a change in a side signal; inactive = flat fitted curve, though single readings scatter; the % refers to the signal ratio. Many of the other results were omitted from the sample, so actives are more common in it than they were.

Experimental findings from PubChem BioAssay AID2685 (National Center for Advancing Translational Sciences (NCATS), 2010) are described below.
Potency is the fitted concentration of half-maximal effect.

This assay in a line: qHTS Assay for Lipid Storage Modulators in Drosophila S3 Cells.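 For cell number change: cells counted by Cell Tracker Red CMTPX staining in the red channel.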 For lipid storage change, negative = inhibition: % is set by controls: 0 for no effect and ±100 for the full control effect. Particulars: BODIPY lipid droplet fluorescence, 18-24 h, cells fed with added oleic acid; cell number change: measured here: cell count max response; series mostly up to 46.1 µM; lipid storage change, negative = inhibition: at the top concentration. Summed up: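 Drosophila S3 cells loaded with oleic acid (400 uM, as added) and compounds at several concentrations; lipid droplets imaged by 488-nm laser-scanning cytometry, 500–530 nm intensity and object ratio to cell channel. Percent activity normalized to 20 uM Triacsin C.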
(In general: In qHTS, concentration-response curves come from the screen itself.)
`COc1ccc(CNC(=O)C/C(C)=N/NC(=O)C23CC4CC(CC(C4)C2)C3)cc1`: the “lipid storage change, negative = inhibition” value was 3.76% (inactive) and the cell number change turned out to be 9.74%. For `CCCCCCCC(=O)N/N=C/c1ccc([N+](=O)[O-])o1`, the “lipid storage change, negative = inhibition” value is -11.4% (inactive) and the cell number change came to -5.79%. Regarding `COc1ccc(C(=O)CCN2CCCC(C)C2)cc1` (centres undefined), the Potency is 11.6 µM (active) and the cell number change was -14.2%. On to `Cc1cc(C)cc(NC(=O)N2CCN(S(C)(=O)=O)CC2)c1`, for which the “lipid storage change, negative = inhibition” value is 14.6% (inactive) and the cell number change was determined as 5.38%. On to `Cc1ccc(NC2SC(=O)N(CC(=O)O)C2=O)cc1` (centres undefined), for which the Potency is 23.1 µM (active) and the cell number change is -7.73%. Consider `Cc1ccc(C(=O)Nc2ccc(C(F)(F)F)n(C)c2=O)cc1`, for which the “lipid storage change, negative = inhibition” value is 9.63% (inactive) and the cell number change is 11.7%. Take `CCn1c(SCC(=O)NC2CCCC2)nnc1-c1c[nH]c2ccccc12`: the “lipid storage change, negative = inhibition” value was 28.1% (inactive) and the cell number change was 30%. On to `COCCCNC(=O)c1ccccc1-c1cc(C)no1`, for which the “lipid storage change, negative = inhibition” value was 14.1% (inactive) and the cell number change stood at -2.62%. Turning to `CCOC(=O)/C(=C\c1cccc(O)c1)c1nc2sc(C)c(C)c2c(=O)[nH]1`, the Potency was 20.6 µM (active) and the cell number change is -21.1%. On to `CC(NS(=O)(=O)c1ccc(CCC(=O)NCc2cccnc2)cc1)c1ccccc1` (centres undefined), for which the “lipid storage change, negative = inhibition” value is 0.909% (inactive) and the cell number change was -3.81%. Consider `CCC(C(=O)N(C(C)C)C(C)C)c1ccccc1` (centres undefined), for which the “lipid storage change, negative = inhibition” value is 16.1% (inactive) and the cell number change is 4.75%. Consider `Cc1ccc(OCc2ccc(C(=O)NCC3CCCO3)cc2)cc1C` (centres undefined), for which the Potency was 10.3 µM (active) and the cell number change was -8.64%.

In the case of `CCOc1ccc(NS(=O)(=O)c2ccc(C(=O)N3CC(C)OC(C)C3)cc2)cc1` (centres undefined), the Potency is 25.9 µM (active) and the cell number change was -12.2%.

In the case of `CCOc1ccccc1CN1CCNC(=O)C1CC(=O)NCCN1CCOC1=O` (centres undefined), the Potency was 2.31 µM (active) and the cell number change was determined as 19.4%. For `COc1ccc(CCNC(=O)C(=O)NCC2OCCN2S(=O)(=O)c2cccs2)cc1` (centres undefined), the “lipid storage change, negative = inhibition” value was 15.5% (inactive) and the cell number change is 0.232%. Take `CCN(CC)S(=O)(=O)c1c(OC)cc(C)c(Cl)c1C`: the “lipid storage change, negative = inhibition” value was -25% (inactive) and the cell number change amounted to 8.74%. Taken in the same sequence, the figures for `CN(C)c1ccc(NC(=O)CN2CCC(NC(=O)C3CCCCC3)CC2)cc1` were -9.2% (inactive) and 6.84%. The matching figures for `CCCCCC(=O)Nc1nc(C)c(-c2csc(Nc3ccc(Cl)cc3)n2)s1`: 3.71% (inactive) and -19%. Take `N#Cc1c(C(F)(F)F)cc(-c2ccc(F)cc2)nc1SCC(=O)O`: the “lipid storage change, negative = inhibition” value was 17% (inactive) and the cell number change is 0.873%. For `CC1(C)CC2CC(C)(CN2S(=O)(=O)c2ccc(C(=O)Nc3ccc(Cl)c(S(=O)(=O)N4CCOCC4)c3)cc2)C1` (centres undefined), the Potency is 5.8 µM (active). On to `COc1ccc(CCNC(=O)C2CCC(=O)N2Cc2ccccc2Cl)cc1OC` (centres undefined), for which the “lipid storage change, negative = inhibition” value was -20.8% (inactive) and the cell number change was determined as -14.8%. For the molecule `Cn1c(=O)n(C)c2cc(CN3C(=O)OC(C)(C)C3(C)O)ccc21` (centres undefined), the result was inactive. Turning to `Cc1ccc(-n2ncc3c(=O)n(-c4ccc(C)c(C)c4)c(C)nc32)cc1`, the “lipid storage change, negative = inhibition” value is 20.1% (inactive) and the cell number change was -21%. Consider `COC(=O)C(C)Sc1nnc(SC(C)C(=O)OC)s1` (centres undefined), for which the molecule was classed as inactive and the cell number change was 26.4%. For the molecule `CC1CN(S(=O)(=O)c2ccc(C(=O)Nc3nnc(-c4ccccn4)o3)cc2)CC(C)O1` (centres undefined), the “lipid storage change, negative = inhibition” value is -3.48% (inactive) and the cell number change was 10.4%. Regarding `COc1cc(C(=O)NCC(=O)OCC(=O)Nc2ncc(Cl)cc2Cl)cc(OC)c1OC`, the “lipid storage change, negative = inhibition” value is 19.4% (inactive).

Take `CC1=C(C(=O)NC2CCCc3c2cnn3-c2cc(F)cc(F)c2)OCCO1` (centres undefined): the call was inactive and the cell number change is 4.32%. Take `O=C(O)CCCc1ccc2ccc3cccc4ccc1c2c34`: the “lipid storage change, negative = inhibition” value was 7.63% (inactive) and the cell number change was determined as 11.3%. Regarding `CC1(C)CC(=O)C2=C(C1)Oc1ncn(Cc3ccco3)c(=N)c1C2c1ccccc1` (centres undefined), the “lipid storage change, negative = inhibition” value is 19.1% (inactive) and the cell number change worked out at -0.936%. Take `COc1ccc(OCC(=O)NNC(=O)Cn2c(=O)cnc3ccccc32)cc1`: the “lipid storage change, negative = inhibition” value is 18.9% (inactive) and the cell number change stood at 2.51%. In the case of `COc1ccc(OCC(=O)NCCCn2ccnc2)cc1`, the “lipid storage change, negative = inhibition” value is 19.8% (inactive) and the cell number change amounted to 17.2%. As for `CCN1CCN(Cc2ccc(NC(=O)c3ccc(C)c(/C=C/c4cnc(Nc5cc(N6CCNCC6)nc(C)n5)cn4)c3)cc2C(F)(F)F)CC1`, the Potency is 18.4 µM (active) and the cell number change was -17.2%. For the molecule `O=C(CN1CCC(C(=O)c2ccc(F)cc2)CC1)Nc1ccc(F)cc1`, the “lipid storage change, negative = inhibition” value was -21.6% (inactive) and the cell number change is -11.2%. Taken in the same sequence, the figures for `CCCN(CC1CC1)C(=O)COC(=O)c1[nH]c(C)c(C(=O)OCC)c1C` were -1.78% (inactive) and -17.3%. In the case of `O=C(CN1C(=O)CCC1=O)Nc1cccc(NC(=O)CN2C(=O)CCC2=O)c1`, the “lipid storage change, negative = inhibition” value was -8.67% (inactive) and the cell number change is -5.66%.

On to `COc1cc(/C=C/C(=O)NC(C)C2CC3CCC2C3)cc(OC)c1OC` (centres undefined), for which the Potency was 2.91 µM (active) and the cell number change was 13.5%. Consider `CCCCn1c(N)c(N(CC(C)C)C(=O)c2cnccn2)c(=O)[nH]c1=O`, for which the “lipid storage change, negative = inhibition” value was -3.52% (inactive) and the cell number change came out at -16.5%. Consider `COc1cccc(NC(=O)Nc2ccc3c(c2)nc(C)n3C)c1`, for which the “lipid storage change, negative = inhibition” value was 1.42% (inactive) and the cell number change stood at -12.3%. `COc1ccc(N(CC(=O)N/N=C/c2cc3ccc(OC)cc3nc2Cl)S(=O)(=O)c2ccccc2)cc1`: the “lipid storage change, negative = inhibition” value is 6.18% (inactive) and the cell number change came out at 5.98%. Consider `Cc1cc(C)nc(SCc2cn3c(C)cccc3n2)n1`, for which the call was inactive and the cell number change is 13.2%. The matching figures for `Cn1c2ccccc2c2nnc(SCC(=O)NC3CC3)nc21`: “inactive” and -0.952%. Turning to `CCOC(=O)c1oc2ccccc2c1COC(=O)CNC(=O)c1ccccc1`, the “lipid storage change, negative = inhibition” value was -1.38% (inactive) and the cell number change was found to be -8.09%. For the molecule `Cc1nc2ccc(NS(=O)(=O)c3ccccc3F)cc2s1`, the “lipid storage change, negative = inhibition” value is 12.6% (inactive) and the cell number change is 3.06%. For `COc1ccc(S(=O)(=O)N(CC(=O)Nc2cccnc2)c2ccccc2OC)cc1`, the molecule was called inactive.
